# About 410 targets per protein were measured; listed, in parts, are those with the strongest signals and a random draw of the rest.
# B1: PEB1 (Campylobacter jejuni), Q0P9X8 (protein)
# chain: MVFRKSLLKLAVFALGACVAFSNANAAEGKLESIKSKGQLIVGVKNDVPHYALLDQATGEIKGFEVDVAKLLAKSILGDDKKIKLVAVNAKTRGPLLDNGSVDAVIATFTITPERKRIYNFSEPYYQDAIGLLVLKEKKYKSLADMKGANIGVAQAATTKKAIGEAAKKIGIDVKFSEFPDYPSIKAALDAKRVDAFSVDKSILLGYVDDKSEILPDSFEPQSYGIVTKKDDPAFAKYVDDFVKEHKNEIDALAKKWGL
# B2: CBM32-5 (Clostridium perfringens) (protein)
# chain: MGSSHHHHHHSSGLVPRGSHMASALPQGNMKATATSEHPDVGNEGLAKFAIDGKENTIWHTKYNPVEELPQSITLELGGSYEINKFTYLPRSGAKNGNITKYELHVSEDGNNFRKISEGNWDDSGSLKTLKFNSTKATHVKLVALEGVGGFASAAELNVFA
# Tests used:
# Experiment in all cases: glycan array binding signal (z-score within array); higher = stronger binding
# Conditions in all cases: glycan notation: IUPAC condensed, linker removed
# [1] = biological target: Neu5Ac(a2-6)Gal(b1-4)GlcNAc(b1-2)Man(a1-6)Man(b1-4)GlcNAc(b1-4)GlcNAc
# In short: (§1)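 The binding signal is a Z-score computed within each array. Data were drawn from 3228 arrays in the Consortium for Functional Glycomics database, restricted to those with a known protein sequence. Scores were averaged over arrays of the same protein sequence at different concentrations or buffers, and over linkers, and negative values can be taken as non-binding.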
# [2] = biological target: Neu5Ac9Ac(a2-3)Gal(b1-3)GlcNAc
# In short: as §1
# [3] = biological target: Neu5Gc(a2-3)Gal(b1-3)[Fuc(a1-4)]GlcNAc
# In short: as §1
# [4] = biological target: Neu5Gc(a2-6)Gal(b1-4)GlcNAc
# In short: as §1
# Fuc(a1-2)Gal(b1-4)Glc6S = biological target: Fuc(a1-2)Gal(b1-4)Glc6S
# In short: as §1
# [5] = biological target: Fuc(a1-2)[GalNAc(a1-3)]Gal(b1-4)[Fuc(a1-3)]GlcNAc
# In short: as §1
# [6] = biological target: Fuc(a1-2)[GalNAc(a1-4)]Gal(b1-4)GlcNAc
# In short: as §1
# [7] = biological target: Fuc(a1-2)[GalNAc(b1-3)]Gal
# In short: as §1
# Gal(a1-3)Gal = biological target: Gal(a1-3)Gal
# In short: as §1
# Gal(a1-3)Gal(b1-4)Glc = biological target: Gal(a1-3)Gal(b1-4)Glc
# In short: as §1
# Gal(a1-4)Gal(b1-4)GlcNAc = biological target: Gal(a1-4)Gal(b1-4)GlcNAc
# In short: as §1
# [8] = biological target: Gal(b1-3)[Fuc(a1-4)]GlcNAc(b1-3)Gal(b1-4)GlcNAc
# In short: as §1
# [9] = biological target: Gal(b1-3)[Fuc(a1-4)]GlcNAc(b1-3)Gal(b1-4)[Fuc(a1-3)]GlcNAc
# In short: as §1
# [10] = biological target: Gal(b1-4)GlcNAc(a1-6)Gal(b1-4)GlcNAc
# In short: as §1
# [11] = biological target: Gal(b1-4)GlcNAc(b1-3)Gal(b1-4)[Fuc(a1-3)]GlcNAc(b1-3)Gal(b1-4)[Fuc(a1-3)]GlcNAc
# In short: as §1
# [12] = biological target: Gal(b1-4)GlcNAc(b1-3)GalNAc
# In short: as §1
# [13] = biological target: Gal(b1-4)GlcNAc(b1-3)[Gal(b1-4)GlcNAc(b1-6)]Gal(b1-4)GlcNAc
# In short: as §1
# [14] = biological target: Gal(b1-4)GlcNAc(b1-6)Gal(b1-4)GlcNAc
# In short: as §1
# GalNAc(a1-3)Gal = biological target: GalNAc(a1-3)Gal
# In short: as §1
# GalNAc(b1-3)Gal = biological target: GalNAc(b1-3)Gal
# In short: as §1
# [15] = biological target: GalNAc(b1-3)Gal(a1-4)Gal(b1-4)GlcNAc
# In short: as §1
# GalNAc(b1-3)GalNAc = biological target: GalNAc(b1-3)GalNAc
# In short: as §1
# [16] = biological target: GlcNAc(b1-3)Gal(b1-4)GlcNAc
# In short: as §1
# [17] = biological target: Man(a1-2)Man(a1-2)Man(a1-6)[Man(a1-3)]Man
# In short: as §1
# Man(a1-2)Man(a1-3)Man = biological target: Man(a1-2)Man(a1-3)Man
# In short: as §1
# [18] = biological target: Man(a1-2)Man(a1-3)[Man(a1-6)]Man(a1-6)[Man(a1-2)Man(a1-3)]Man(b1-4)GlcNAc(b1-4)GlcNAc
# In short: as §1
# [19] = biological target: Neu5Ac(a2-3)Gal(b1-3)[Fuc(a1-4)]GlcNAc
# In short: as §1
# [20] = biological target: Neu5Ac(a2-3)Gal6S(b1-4)GlcNAc
# In short: as §1
# [21] = biological target: Neu5Ac(a2-3)GalNAc(b1-4)GlcNAc
# In short: as §1
# [22] = biological target: Neu5Ac(a2-6)Gal(b1-4)GlcNAc6S
# In short: as §1
# [23] = biological target: Neu5Ac(a2-8)Neu5Ac(a2-8)Neu5Ac(a2-8)Neu5Ac(a2-3)[GalNAc(b1-4)]Gal(b1-4)Glc
# In short: as §1
Binder,glycan array binding signal (z-score) [1],glycan array binding signal (z-score) [2],glycan array binding signal (z-score) [3],glycan array binding signal (z-score) [4],glycan array binding signal (z-score) (Fuc(a1-2)Gal(b1-4)Glc6S),glycan array binding signal (z-score) [5],glycan array binding signal (z-score) [6],glycan array binding signal (z-score) [7],glycan array binding signal (z-score) (Gal(a1-3)Gal),glycan array binding signal (z-score) (Gal(a1-3)Gal(b1-4)Glc),glycan array binding signal (z-score) (Gal(a1-4)Gal(b1-4)GlcNAc),glycan array binding signal (z-score) [8],glycan array binding signal (z-score) [9],glycan array binding signal (z-score) [10],glycan array binding signal (z-score) [11],glycan array binding signal (z-score) [12],glycan array binding signal (z-score) [13],glycan array binding signal (z-score) [14],glycan array binding signal (z-score) (GalNAc(a1-3)Gal),glycan array binding signal (z-score) (GalNAc(b1-3)Gal),glycan array binding signal (z-score) [15],glycan array binding signal (z-score) (GalNAc(b1-3)GalNAc),glycan array binding signal (z-score) [16],glycan array binding signal (z-score) [17],glycan array binding signal (z-score) (Man(a1-2)Man(a1-3)Man),glycan array binding signal (z-score) [18],glycan array binding signal (z-score) [19],glycan array binding signal (z-score) [20],glycan array binding signal (z-score) [21],glycan array binding signal (z-score) [22],glycan array binding signal (z-score) [23]
B1,1.09,-0.504,-0.646,0.988,–,–,–,–,–,–,–,–,–,–,–,–,–,–,–,–,–,–,–,–,–,–,–,–,–,–,–
B2,–,–,–,–,-0.037,-0.639,9.74,6.11,-0.718,2.12,0.124,-0.65,-0.543,0.343,-0.59,0.285,3.1,0.749,2.91,4.11,1.22,0.845,-0.249,-0.584,-0.091,-0.536,-0.236,-0.395,-0.526,-0.183,-0.621

# Reference: the supplement of paper PMC8728848
